Experiments:
[1] = molecular target: T1, Aspartate--tRNA(Asp/Asn) ligase (Mycobacterium tuberculosis (strain ATCC 25618 / H37Rv)) (UniProt P9WFW3); assay: Assay for Asp RNA synthetase-1 from Mycobacterium tuberculosis; type: functional; parameters: scale not given: direction of the effect not stated beside the values; conditions: 30 µM; further: in the data most compounds retested in dose-response had high values
T1 sequence (whole entry): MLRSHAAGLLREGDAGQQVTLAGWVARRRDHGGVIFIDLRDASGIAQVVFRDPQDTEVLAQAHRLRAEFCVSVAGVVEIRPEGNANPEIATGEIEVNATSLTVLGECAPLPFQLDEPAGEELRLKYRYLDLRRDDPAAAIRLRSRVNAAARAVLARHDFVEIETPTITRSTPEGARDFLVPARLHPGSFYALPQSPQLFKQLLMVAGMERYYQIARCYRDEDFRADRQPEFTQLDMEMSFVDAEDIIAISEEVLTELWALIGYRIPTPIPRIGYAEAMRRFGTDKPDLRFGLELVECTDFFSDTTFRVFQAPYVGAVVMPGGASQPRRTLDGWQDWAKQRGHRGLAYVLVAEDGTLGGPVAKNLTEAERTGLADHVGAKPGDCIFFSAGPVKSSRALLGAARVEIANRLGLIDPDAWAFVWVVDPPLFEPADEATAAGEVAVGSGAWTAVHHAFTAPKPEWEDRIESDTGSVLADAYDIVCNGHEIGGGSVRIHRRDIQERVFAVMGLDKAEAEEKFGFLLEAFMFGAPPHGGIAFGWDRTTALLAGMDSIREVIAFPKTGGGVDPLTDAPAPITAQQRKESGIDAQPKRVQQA

[2] = molecular target: Shiga toxin 2 (Escherichia coli O157:H7) (UniProt P09385+P09386); assay: E. coli 0.157:H7 Shiga Toxin SOP - stx2 screening assay; type: functional; parameters: scale not given: direction of the effect not stated beside the values; conditions: 30 µM

Row | Compound | Percent Effect [1] [%] | Percent Effect [2] [%]
1 | NC(=O)CCN1CCC(C(=O)c2cc(F)ccc2F)CC1 | 0.12 | -0.638
2 | CN(CCCc1cnn(C)c1)C(=O)C1COc2ccccc2C1 (stereo unspecified) | 11.4 | -16.4
3 | Cc1ccc(N2CCCC(NCc3ccc(C)o3)C2)nn1 (stereo unspecified) | -0.626 | -32.5
4 | CCCn1[nH]cc/c1=N\C(=O)CN1CCc2c(nc(C(C)C)n2C)C1 | 1.84 | 1.47
5 | c1cc2nccc(CC3CCCN(Cc4ncc[nH]4)CC3)c2cn1 (stereo unspecified) | 5.02 | -54.1
6 | O=C(Nc1ccccn1)C1CC(=O)N(Cc2ccccn2)C1 (stereo unspecified) | 2.43 | -18.5
7 | Cc1cc(C)n(Cc2cccc(C(=O)NCCN3CCOCC3)c2)n1 | 5.71 | -69.3
8 | CCCS(=O)(=O)NC(C)C(=O)NCc1ccc(N2CCCC2)nc1 (stereo unspecified) | 2.42 | 7.72
9 | Cc1cnn(CC2CCCN2c2nn3cc(C)nc3s2)c1 (stereo unspecified) | -9.79 | -13.5
10 | c1ccc2oc(NC3CCCN(Cc4noc(C5CC5)n4)C3)nc2c1 (stereo unspecified) | -5.59 | -6.82
11 | C[C@@H]1C(=O)NC[C@H]2CN(CCc3ccccc3)C[C@H]21 | 4.21 | -4.99
12 | Cc1cc(CNC(=O)C2CCCCN2C(=O)OC(C)(C)C)no1 (stereo unspecified) | 0.607 | 10.5
13 | CCCN(CC(=O)NC)C(=O)c1ccc(-c2ccsc2)nc1C | -3.29 | -2.59
14 | CCOc1ccc(CC(CNC(=O)c2ccoc2)C(N)=O)cc1 (stereo unspecified) | -3.95 | -12.5
15 | c1cncc(COCc2nnc3n2CCN(Cc2ccoc2)C3)c1 | -0.0297 | -40.3
16 | CC(C)c1noc(C(C)N2CCN(CCN3CCCC3=O)CC2)n1 (stereo unspecified) | 1.45 | 17.6
17 | Cc1cnn(CC2CCCN2CC(=O)Nc2nc(C)cs2)c1 (stereo unspecified) | 1.62 | -8.49
18 | CC(C)OCc1ccc(CNC(=O)CC(F)(F)F)cc1 | -1.66 | 12.4

Source: ChEMBL document CHEMBL3988442, “University of Dundee, Small-Polar-MMV Screening Library” (2021)
